What all share (test): NCI-60 one-dose screen, 48 h (100 = growth as untreated, 0 = no growth, -100 = all killed)
The subject of experiment [1] is HT29 colon. As to conditions: 10 µM unless noted.
Experiment [2] concerns SNB-75 CNS. As to conditions: 10 µM unless noted.
For experiment [3], the system named is SNB-19 CNS. The conditions noted are these: 10 µM unless noted.
Experiment [4] relates to U251 CNS. The conditions noted are these: 10 µM unless noted.
The test system of experiment [5] is PC-3 prostate. As to conditions: 10 µM unless noted.
Experiment [6] concerns SK-MEL-5 melanoma. As to conditions: 10 µM unless noted.
The subject of experiment [7] is UACC-62 melanoma. The conditions noted are these: 10 µM unless noted.
In experiment [8] the test system is LOX IMVI melanoma. As to conditions: 10 µM unless noted.
For experiment [9], the system named is SK-MEL-28 melanoma. As to conditions: 10 µM.
Experiment [10] has as its system SK-MEL-2 melanoma. As to conditions: 10 µM unless noted.
The subject of experiment [11] is EKVX NSCLC. The conditions noted are these: 10 µM unless noted.
For experiment [12], the system named is SN12C renal. As to conditions: 10 µM unless noted.
Experiment [13] relates to UO-31 renal. As to conditions: 10 µM unless noted.
Experiment [14] relates to TK-10 renal. As to conditions: 10 µM unless noted.
Experiment [15] deals with ACHN renal. As to conditions: 10 µM unless noted.
Experiment [16] has as its system CAKI-1 renal. The conditions noted are these: 10 µM unless noted.
Experiment [17] concerns A498 renal. The conditions noted are these: 10 µM unless noted.
Experiment [18] concerns CCRF-CEM leukemia. As to conditions: 10 µM unless noted.
For experiment [19], the system named is MOLT-4 leukemia. The conditions noted are these: 10 µM unless noted.
Experiment [20] deals with SR leukemia. The conditions noted are these: 10 µM unless noted.

About 83,000 compounds went through this panel and 20% of them were active in at least one assay; those are over-represented in the sample as a whole.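 Interpretation: 100, growth as untreated; towards 0, rising growth inhibition; 0, no net growth; 0 to -100, cell death. Compounds scoring below 10 were considered active.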 Unmarked numbers belong to inactive results. Active and inactive are the calls of the source.

As to `COc1cc2nc(NC3CCCC3)nc(NC3CCN(C(C)C)CC3)c2cc1OC`, the growth in [1] is 17.3%; in experiment [2], 61.2%; in experiment [3] it was 88%; in [4] it was 45%; in experiment [5], 71.1%; in experiment [6] it was 67.6%. In addition, the growth was 94.6% in experiment [7]; 84.4% in [8]; 87.1% in experiment [9]; 101% in experiment [10]; 81.6% in experiment [11]; 97.3% in [12]. Further, the growth in experiment [13] is 79.5%; in experiment [14], 71.7%; in experiment [15], 86.9%; in experiment [16], 98.2%; in [17], 97.4%; in experiment [18], 66.4%. For the same compound, the growth was 54.1% in experiment [19] and -1.77% (active) in experiment [20].
Regarding `Cn1c(/C=C(\C#N)c2cccc(C(F)(F)F)c2)nc2c(N3CCOCC3)nc(Cl)nc21`, the growth in experiment [1] was -41.5% (active); in experiment [2] it was -22.7% (active); in experiment [3], 56.3%; in experiment [4] it was 2.31% (active); in experiment [5], -42.6% (active); in experiment [6], 9.34% (active). Also, the growth is -81.1% (active) in [7]; -87.9% (active) in [8]; -87.2% (active) in experiment [9]; -21.2% (active) in [10]; -76.2% (active) in experiment [11]; -0.107% (active) in experiment [12]. Further, the growth in experiment [13] was -100% (active); in [14], -67% (active); in [15], -100% (active); in [16], -94% (active); in experiment [17], 10.8%; in [18] it was 4.85% (active). Further, the growth in [19] is -14.3% (active); in experiment [20], 10.3%.
Turning to `Oc1[nH]c2ccccc2c1N=Nc1nnc2n1N=C(c1ccccc1)CS2`, the growth in experiment [1] is 72.5%; in experiment [2], 65.1%; in [3], 83.6%; in experiment [4], 50.4%; in experiment [5], 81%; in experiment [6] it was 95.6%. Besides, the growth in [7] is 99.8%; in [8] it was 93.4%; in experiment [9], 97%; in experiment [10] it was 87.6%; in experiment [11] it was 87.7%; in [12], 99.1%. Also, the growth is 100% in experiment [13]; 94% in [14]; 94.8% in experiment [15]; 79.4% in [16]; 92.9% in experiment [17]; 96.6% in [18]. In addition, the figures for the growth in experiment [19] and in [20] were 88% and 77.3%, respectively.
Take `Cc1nc2ccccc2c(/C=C/c2ccccc2)c1C(=O)/C=C/c1ccc(Cl)cc1`: the growth was -8.66% (active) in experiment [1]; 57.8% in experiment [2]; 13.6% in [3]; -33.2% (active) in [4]; 33.9% in [5]; 32.4% in [6]. In addition, the growth in experiment [7] is 34.9%; in experiment [8], -90.3% (active); in experiment [9], 19.2%; in experiment [10], 14.7%; in experiment [11], 39.9%; in experiment [12] it was 19.7%. Besides, the growth in [13] was 11.1%; in experiment [14] it was 21.9%; in experiment [15], 14.3%; in [16], 12.6%; in experiment [17], 36.7%; in experiment [18], 3.51% (active). The growth in experiment [19] was 5.62% (active).
Turning to `COc1cc(/C=C/C(=O)c2c(C)nc3ccccc3c2/C=C/c2ccccc2)cc(OC)c1OC`, the growth in experiment [1] was -1.3% (active); in experiment [2], 14.2%; in [3], 1.12% (active); in experiment [4] it was -14.1% (active); in experiment [5] it was 20.5%; in experiment [6] it was 8.08% (active). Also, the growth in experiment [7] is 10.5%; in experiment [8], -86.7% (active); in experiment [9] it was 1.27% (active); in experiment [10], -6.78% (active); in experiment [11], 26.9%; in experiment [12], 11.1%. The growth in [13] is 27.4%; in experiment [14] it was 10.1%; in [15] it was -27.4% (active); in experiment [16], 30.8%; in experiment [17], 40.6%; in [18] it was 4.76% (active). Moreover, in experiment [19], the growth was -0.744% (active).
Take `O=C1c2cc(Cl)ccc2Oc2cc([N+](=O)[O-])ccc2N1c1ccc(F)cc1F`: the growth in [1] is 79%; in experiment [2] it was 69.8%; in experiment [3], 91.9%; in experiment [4], 86.6%; in experiment [5], 89.4%; in experiment [6] it was 68.7%. Moreover, the growth is 81.2% in experiment [7]; 95.4% in experiment [8]; 114% in [9]; 80.3% in experiment [10]; 108% in experiment [11]; 101% in experiment [12]. Besides, the growth in [13] is 71.2%; in [14], 112%; in [15] it was 90.6%; in [16] it was 59%; in experiment [17], 91.3%; in [18], 85.3%. Moreover, in [19], the growth is 57.4%.
`COc1ccc(N(C)c2nc(N)nc3sc4c(c23)CCCC4)cc1`: the growth was -4.37% (active) in experiment [1]; 51.3% in experiment [2]; 23.8% in experiment [3]; 15.8% in [4]; 27% in experiment [5]; -24.9% (active) in [6]. In addition, the growth was 42.9% in [7]; 22.6% in experiment [8]; 55% in experiment [9]; 16.6% in experiment [10]; 61% in experiment [11]; 24.2% in experiment [12]. Moreover, the growth in [13] was 38.5%; in experiment [14] it was 45.1%; in [15], 26.7%; in experiment [16] it was 25.6%; in experiment [17], 0.565% (active); in [18], 9.1% (active). Further, the growth in [19] is 11.6%; in experiment [20], 6.49% (active).
On to `NCCCNc1nc2ccccc2c2c(=O)c3cc(F)ccc3sc12`, for which the growth in experiment [1] was -50.9% (active); in [2], 25%; in experiment [3], 44.4%; in experiment [4], -56.1% (active); in experiment [5] it was 18.9%; in experiment [6] it was 76.4%. Moreover, the growth in experiment [7] was -76.1% (active); in experiment [8], -92.1% (active); in experiment [9] it was 0.2% (active); in experiment [10], 50.6%; in experiment [11], 35.6%; in experiment [12] it was 41.7%. Besides, the growth in experiment [13] was 23%; in [14], -46.6% (active); in experiment [15] it was -66.7% (active); in experiment [16] it was 33.8%; in experiment [17], 20.5%; in experiment [18], 0.338% (active). The growth is -35% (active) in experiment [19] and 9.08% (active) in [20].
